Screening data (PubChem BioAssay)
Sampled rows, rich in hits. Any-hit rate of the full collection: about 3.3%.
14-3-3 Bad inh = disrupts binding of bovine 14-3-3 zeta to phospho-Bad peptide | TR-FRET 14-3-3zeta/Dy647-pBad peptide displacement, 1 h | AID 781 | 220,000 compounds, 0.71% hits | inhibition, % at 21.7 µM | P63103;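 active = inhibition above about 70%, limit read from the data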;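 note: 0% = full 14-3-3 plus peptide FRET controls and 100% = background without 14-3-3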
Mcl1 Bid PPI = Mcl-1/Bid interaction inhibition | 220,000 compounds, 0.97% hits | inhibition, % at 21.7 µM | AID 1021 | TR-FRET Mcl-1/Bid-Dy647 peptide binding, 1536-well | Q07820;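 active = compounds that cut the binding signal by more than half at the single screening dose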;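 note: His-tagged Mcl-1 with europium anti-His antibody binding Bid BH3 peptide; 0% = Mcl-1 plus peptide wells and 100% = peptide-only wells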
p47phox inh = p47phox (human) inhibition | P14598 | p47phox/p22phox peptide binding, fluorescence polarization, 2 h | inhibition, % at 24.7 µM | 220,000 compounds, 0.53% hits;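 note: 0% = p47phox with labelled peptide and 100% = labelled peptide alone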
Mcl1-Noxa inh = Mcl-1/Noxa interaction inhibition | TR-FRET Mcl-1/Noxa peptide binding, 2 h | inhibition, % at 21.7 µM | 220,000 compounds, 1.5% hits;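 active = compounds that cut the protein-peptide binding signal by more than 50% relative to plate controls in a single-dose test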;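 note: His-tagged Mcl-1 with rhodamine Noxa BH3 peptide and terbium anti-His antibody; 0% = Mcl-1 plus Noxa peptide wells and 100% = peptide-only wells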
Mcl-1 Bim block = human Bim-Mcl-1 interaction inhibition; Q07820; Bead-based flow cytometry, Bim peptide-Mcl-1 binding; inhibition, % at 10 µM; 190,000 compounds, 0.1% hits; in the data active = inhibition above about 40%;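 note: 0% = no compound tracer wells and 100% = peptide blocker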
eIF4E-4G inh = inhibitors of eIF4E and eIF4G interaction in translation initiation; P63073+Q04637; TR-FRET eIF4E-eIF4GI(517-606) binding, 2 h; inhibition, % at 21.7 µM; 220,000 compounds, 0.37% hits;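 note: 0% = full FRET control wells and 100% = background wells lacking eIF4GI fragment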
Target sequence (P63073 whole entry, looked up, the tested form may be a part): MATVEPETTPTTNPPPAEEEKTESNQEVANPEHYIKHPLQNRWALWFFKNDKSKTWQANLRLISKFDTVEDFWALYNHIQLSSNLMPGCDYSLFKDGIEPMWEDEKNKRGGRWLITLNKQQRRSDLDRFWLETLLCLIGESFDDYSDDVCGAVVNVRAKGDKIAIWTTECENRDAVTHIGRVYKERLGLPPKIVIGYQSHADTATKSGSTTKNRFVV
Target sequence (Q04637 whole entry, looked up, the tested form may be a part): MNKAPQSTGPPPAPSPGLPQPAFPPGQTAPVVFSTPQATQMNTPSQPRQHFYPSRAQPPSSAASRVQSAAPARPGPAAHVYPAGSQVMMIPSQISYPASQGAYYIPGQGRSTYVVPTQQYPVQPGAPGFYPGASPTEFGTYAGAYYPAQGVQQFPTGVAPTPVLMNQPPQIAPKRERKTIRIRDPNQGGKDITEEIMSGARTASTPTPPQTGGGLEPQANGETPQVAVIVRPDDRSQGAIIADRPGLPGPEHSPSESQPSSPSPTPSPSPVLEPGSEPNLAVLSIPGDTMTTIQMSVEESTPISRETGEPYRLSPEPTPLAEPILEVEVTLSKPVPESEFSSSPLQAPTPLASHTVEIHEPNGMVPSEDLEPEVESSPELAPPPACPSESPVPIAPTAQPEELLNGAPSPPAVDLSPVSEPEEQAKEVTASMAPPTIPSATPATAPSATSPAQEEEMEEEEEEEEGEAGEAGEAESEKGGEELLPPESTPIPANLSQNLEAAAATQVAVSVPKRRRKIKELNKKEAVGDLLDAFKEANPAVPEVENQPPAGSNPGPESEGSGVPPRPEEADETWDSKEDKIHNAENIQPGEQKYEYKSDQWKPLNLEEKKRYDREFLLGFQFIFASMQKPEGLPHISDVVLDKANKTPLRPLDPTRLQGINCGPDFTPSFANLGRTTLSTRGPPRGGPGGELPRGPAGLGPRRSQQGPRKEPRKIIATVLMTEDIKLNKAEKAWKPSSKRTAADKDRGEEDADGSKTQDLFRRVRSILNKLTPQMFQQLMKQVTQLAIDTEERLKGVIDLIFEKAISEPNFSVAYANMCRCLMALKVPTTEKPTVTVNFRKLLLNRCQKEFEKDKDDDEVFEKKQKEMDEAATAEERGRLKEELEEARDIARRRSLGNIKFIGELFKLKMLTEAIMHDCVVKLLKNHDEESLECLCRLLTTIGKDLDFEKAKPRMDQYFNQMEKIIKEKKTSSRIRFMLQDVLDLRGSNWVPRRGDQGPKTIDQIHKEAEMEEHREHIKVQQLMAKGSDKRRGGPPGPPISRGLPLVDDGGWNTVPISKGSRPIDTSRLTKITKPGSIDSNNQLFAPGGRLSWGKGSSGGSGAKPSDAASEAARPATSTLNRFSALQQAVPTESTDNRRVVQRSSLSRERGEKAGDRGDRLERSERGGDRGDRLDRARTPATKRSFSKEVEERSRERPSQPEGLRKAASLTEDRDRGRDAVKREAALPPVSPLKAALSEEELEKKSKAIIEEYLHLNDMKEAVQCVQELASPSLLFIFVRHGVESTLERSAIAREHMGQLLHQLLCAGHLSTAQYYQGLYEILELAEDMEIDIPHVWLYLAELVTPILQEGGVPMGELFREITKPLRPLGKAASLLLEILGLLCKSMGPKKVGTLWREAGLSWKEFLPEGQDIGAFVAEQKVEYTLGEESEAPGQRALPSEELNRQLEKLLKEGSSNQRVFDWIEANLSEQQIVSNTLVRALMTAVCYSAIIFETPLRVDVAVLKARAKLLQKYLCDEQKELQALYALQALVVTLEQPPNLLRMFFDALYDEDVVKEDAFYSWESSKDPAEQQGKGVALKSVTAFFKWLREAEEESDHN
* marks the source's active call; other numbers are inactive results; / = not tested or not shown.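 Rule for the calls, unless noted: active = inhibition above about 30% (limit read from the data); inactive = the rest.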

SMILES	14-3-3 Bad inh	Mcl1 Bid PPI	p47phox inh	Mcl1-Noxa inh	Mcl-1 Bim block	eIF4E-4G inh
CCC(CC)C(=O)NCc1ccc(OC)cc1	76*	-2	-4	-12	0	6
COc1ccc(OC)c(NC(=O)C(=O)NNC(=O)C23CC4CC(CC(C4)C2)C3)c1	-1	-89	-27	-60	/	-1
CC(C)COc1ccc(C(=O)N2C(=O)c3ccc(N)cc3C2=O)cc1	0	-1	-8	-16	/	0
CCC(Sc1nc(N)cc(=O)[nH]1)C(=O)Nc1cc(C)on1 (centres undefined)	-7	-12	-1	6	-2	-3
O=C1CCCC(O)=C1Sc1ccccc1C(=O)O	4	-67	-3	-8	1	7
O=C(NNc1c(Cl)cccc1Cl)c1cccs1	91*	3	-4	8	/	5
COc1ccc2nc(NC(=O)c3ccc(-c4cccc([N+](=O)[O-])c4)o3)sc2c1	65	79*	1	62*	10	-2
CC(=O)Nc1ccc(C2=NNC(=Nc3ccc(S(=O)(=O)N4CCOCC4)cc3)SC2)cc1	4	-20	-39	80*	/	0
COc1cc(CC(=O)OCn2nnc3ccccc3c2=O)cc(OC)c1OC	-3	-12	8	13	-1	-1
CC(=O)Nc1ccc(C2=NNC(=Nc3cccc(S(=O)(=O)N(C)C)c3)SC2)cc1	0	-18	-15	96*	0	0
COc1ccccc1N1CCN(S(=O)(=O)c2ccccc2)CC1	-12	-29	-6	5	2	-4
CCS(=O)(=O)N1CCCC(C(=O)NC2CCCC2)C1 (centres undefined)	89*	-13	2	3	-1	-3
Cc1cc(C)nc(SC(C)CNS(=O)(=O)c2ccccc2)n1 (centres undefined)	-5	-5	-4	8	0	-2
O=C1Nc2ccccc2S/C1=C/c1cccs1	1	-65	-5	-24	/	74*
CCOc1ccc(NC(=S)Nc2ccccc2C2(C)CC2)cc1	-2	-23	-5	5	0	0
CCCc1cc(=O)oc2c(C)c(OCC(=O)c3ccc(N4CCCC4)cc3)ccc12	67	49	34*	32	-21	29
NC(=O)COC(=O)c1cccc(NS(=O)(=O)/C=C/c2ccccc2)c1	2	-27	-11	7	0	12
COC(=O)c1sc(-c2ccc(Cl)cc2)cc1NC(=O)COCC(=O)O	9	13	-5	3	/	5
Cc1nn(C(=O)c2ccco2)c(C)c1Br	3	-12	-17	20	-2	0
Cn1nc(C(F)(F)F)c2cc(C(=O)Nc3ccc(C(F)(F)F)cc3)sc21	5	-11	-12	-14	/	-2
O=C(c1ccco1)N1C(=O)c2cccc3c(S(=O)(=O)N4CCCC4)ccc1c23	4	78*	1	61*	-10	-2
CN1CCN(c2ccc([N+](=O)[O-])cc2NC(=O)c2ccccc2)CC1	77*	-32	-3	13	0	-6
C/C(=N\NC(=O)COc1ccc(C)cc1Br)c1cc([N+](=O)[O-])cs1	-6	-27	32*	-33	0	12
C/C(=N\NC(=O)COc1ccc(C(C)(C)C)cc1)c1ccc2c(c1)OCCO2	4	-4	-5	5	65*	3
COc1cnn(-c2ccc(Br)cc2)c(=O)c1SCc1ccccc1	-14	-29	-20	76*	-4	1
SMILES	14-3-3 Bad inh	Mcl1 Bid PPI	p47phox inh	Mcl1-Noxa inh	Mcl-1 Bim block	eIF4E-4G inh
O=C(NC1CCCCCCC1)C1CCN(S(=O)(=O)N2CCCC2)CC1	-6	-28	-2	7	-2	58*
CCOC(=O)N1CCN(C(=O)c2ccccc2CCc2ccccc2)CC1	-7	-7	87*	17	0	-19
CNCc1ccccc1OCc1ccccc1F	-8	-3	-7	74*	3	1
CCN1CCCC(Sc2nc3c([nH]2)c(=S)n(C)c(=O)n3C)C1 (centres undefined)	-6	-159	-4	0	/	0
CC(C)Nc1ccc(C(CC(N)=O)NC(=O)c2ccc(Br)cc2)cc1[N+](=O)[O-] (centres undefined)	6	65*	-16	2	/	-2
Cc1cc(NC(=O)CSc2nnc(C3COc4ccccc4O3)n2N)no1 (centres undefined)	-5	-20	44*	-7	/	-5
Cc1ccnc(NC(=O)CSc2nnc3c(n2)[nH]c2ccccc23)c1	1	-20	-2	2	1	0
CCOC(=O)CC1COCCN1Cc1cn(C)nc1-c1ccccc1F (centres undefined)	-8	-37	2	15	-1	-2
O=C(Nc1ccc(Cl)c([N+](=O)[O-])c1)c1ccncc1	-4	2	-9	4	-2	4
COc1cccc(Cn2c(=O)c3[nH]cnc3n(-c3ccccc3C)c2=O)c1	9	-4	3	19	/	-1
CN(C)S(=O)(=O)Nc1cc(Cl)cc(Cl)c1	8	-8	-2	0	-2	1
CCc1ccccc1NS(=O)(=O)c1ccc2[nH]cc(C(=O)NC3CCCC3)c(=O)c2c1	26	66*	-20	72*	-2	4
CC(=O)Nc1ccc(-c2nc3c(C)cccc3[nH]2)cc1	72*	12	-15	13	0	6
COc1ccc(-n2ncc3c(SCC(=O)N4CCN(c5ccccc5OC)CC4)ncnc32)cc1	4	-5	-25	-20	-24	1
Cc1ccc(-c2nnn(CC(=O)N(c3ccccc3)C(C(=O)NCC3CCCO3)c3cccs3)n2)o1 (centres undefined)	-4	-4	-12	0	-1	4
Fc1ccc(C2CCCN2Cc2nc(Cc3ccccc3)no2)cc1 (centres undefined)	-9	-15	-6	-1	-1	60*
CCOc1cc(/C=N/Nc2ccc(C(=O)O)cc2)ccc1OC(=O)c1ccccc1C	5	5	-7	56*	/	-2
CN(C)CCCNCCCNC(=O)/C(=N\O)c1ccccc1	-2	-12	5	-20	/	-12
CN1CCN(c2ccc(Cl)cc2NC(=O)c2ccc(S(=O)(=O)N3CCCCCC3)cc2)CC1	25	-45	-5	74*	0	-10
Cc1cccc(Oc2sc(C(=O)c3ccccc3)c(N)c2C#N)c1	-10	19	-4	-16	-1	-12
COc1ccc(-c2cc3ccccc3oc2=O)cc1NC(=O)c1ccc(Br)o1	43	60*	41*	-70	-17	-19
